Our source for the z-score values is PubChem BioAssay.

A short description of test [1]: A549 cell viability effects, profiling panel, calcein-AM fluorescence, 48 h, basal (AID 1162). The note with it: higher = more signal.
Test [2] in a line: adipocyte viability effects, profiling panel, cell-based, 3T3-L1 adipocytes, calcein-AM fluorescence, 48 h, basal (AID 1163). The following applies: 3T3-L1 adipocytes viability, higher = more signal.
Test [3] can be described thus: HepG2 cell viability effects, profiling panel, calcein-AM fluorescence, 48 h, basal (AID 1164). The following applies: higher = more signal.
Test [4] is described as follows: MM1S cell viability effects, profiling panel, calcein-AM fluorescence, 48 h, basal (AID 1165).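 Also: viability of MM1S multiple myeloma cells under basal unstimulated conditions.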 The following applies: higher = more signal.
The nature of test [5]: basal RPMI8226 viability, no added stimulus, profiling panel, cell-based, calcein-AM fluorescence, 48 h, PK04 Diversity Set (AID 1166).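 Also: cells grown under basal conditions without added stimulus.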 The note with it: RPMI8226 myeloma viability, higher = more signal.
Test [6] in a line: basal HepG2 mitochondrial membrane potential changes, profiling panel, cell-based, JC-1 fluorescence, 24 h, 100 nL compound (AID 1167). The following applies: higher = more signal.
A short description of test [7]: basal 3T3-L1 adipocyte mitochondrial potential changes, profiling panel, cell-based, JC-1 fluorescence, 3T3-L1 adipocytes, 24 h, 100 nL compound (AID 1168). The following applies: JC-1 mitochondrial fluorescence, higher = more signal, called active from +8 up or from −8 down.
Test [8] is described as follows: basal RPMI8226 mitochondrial membrane potential changes, profiling panel, cell-based, JC-1 fluorescence, 24 h, 100 nL compound (AID 1169). The following applies: RPMI8226 myeloma, JC-1 mitochondrial potential fluorescence, higher = more signal.
Test [9] in a line: basal MM1S mitochondrial membrane potential changes, profiling panel, cell-based, JC-1 fluorescence, 24 h, 100 nL compound (AID 1170). The note with it: higher = more signal.
Test [10] can be described thus: A549 lung cancer cell viability effects, profiling panel, resazurin fluorescence, 24 h, PK04 Diversity Set (AID 1171). The note with it: higher = more signal, called active from +8 up or from −8 down.

Each structure is given as a SMILES string. The source made the active and inactive calls.
Also: test concentration not given here.

As for `CCOC(=O)C[C@H]1[C@H](OC(=O)Cc2ccc3c(c2)OCO3)[C@@H](NC(=O)C2CCCCC2)c2cc(OCCCO)ccc2N1C(=O)c1ccccc1`, the z-score in test [1] was 1.99; in test [2], -0.193; in [3], -0.0568; in test [4], 0.567; in test [5], -0.354; in test [6] it was 1.69. For the same compound, the z-score in test [7] was 0.247 (inactive); in test [8] it was 0.0348; in [9], 0.137; in [10], 0.745 (inactive).

Turning to `C=CCC(OC(C)=O)[C@@H]1[C@@H](N(Cc2ccc(-c3ccccc3)cc2)C(=O)c2ccc(-c3ccccc3)cc2)c2cc(OCCCO)ccc2N1C(=O)c1ccc2ccccc2c1` (stereo not given in full), the z-score was -0.77 in [1]; 0.676 in test [2]; 0.313 in test [3]; -0.531 in [4]; -0.685 in test [5]; 1.42 in [6]. For the same compound, the z-score in test [7] was -0.645 (inactive); in test [8] it was 0.795; in test [9], 0.563; in test [10], 0.204 (inactive).

Consider `O=C(O)[C@@H]1[C@@H]2C(=O)N(c3ccccc3)C(=O)[C@@H]2C[C@@H]1Sc1ccccc1`, for which the z-score in test [1] is -0.653; in test [2] it was -0.832; in test [3] it was -1.32; in test [4], -0.939; in [5], -0.616; in test [6], -0.829. Also, the z-score in [7] was -0.867 (inactive); in test [8], 0.718; in test [9], -0.773; in test [10], 0.0964 (inactive).

For the compound `COc1cccc(C)c1NC(=O)O[C@H]1[C@H](OC(=O)Nc2ccccc2-c2ccccc2)[C@H](OC(=O)Nc2ccccc2-c2ccccc2)[C@@H](OC)O[C@@H]1CO`, the z-score in test [1] was -0.889; in [2], 0.328; in [3], 0.56; in [4], -0.632; in test [5] it was -2.77; in test [6] it was -0.214. For the same compound, the z-score in test [7] is 1.33 (inactive); in test [8] it was 0.198; in test [9], 0.143; in test [10] it was -1.11 (inactive).

As to `CCOC(=O)C[C@H]1[C@H](OC(=O)c2cc3ccccc3oc2=O)[C@@H](NC(=O)c2ccc3ccccc3n2)c2cc(OCCCO)ccc2N1C(=O)Cc1ccc(OC)cc1`, the z-score is 0.308 in test [1]; 0.499 in test [2]; -0.355 in test [3]; 0.765 in [4]; -0.946 in test [5]; 0.492 in test [6]. Besides, the z-score in test [7] is -0.362 (inactive); in test [8] it was 0.498; in test [9], -0.423; in [10], 0.711 (inactive).

Take `CC1=C2[C@@H](CCc3ccccc3)OB(O)C[C@@H]2[C@@H]2C(=O)N(Cc3ccccc3)C(=O)[C@@H]2C1`: the z-score in [1] was -0.261; in test [2], -0.351; in test [3] it was -0.932; in [4], -2.9; in [5] it was -2.4; in test [6] it was -0.999. Also, the z-score in test [7] was -0.301 (inactive); in [8] it was 0.49; in test [9], 0.821; in test [10] it was -0.17 (inactive).

`Cc1ccc(S[C@]2(C(=O)NCCN3CCOCC3)CC(=O)N(Cc3ccccc3Cl)[C@@H]2c2ccc(CO)cc2I)cc1`: the z-score in test [1] is 0.932; in test [2], -0.0217; in test [3], 0.995; in test [4] it was -1.62; in [5] it was -3.01; in [6], 1.53. The z-score is -0.272 (inactive) in test [7], -0.151 in [8], -1.87 in [9] and -0.817 (inactive) in [10].

As for `COc1cc(NN2C(C(O)c3cc(OC)c(OC)c(OC)c3)C=CC3C(=O)N(C)C(=O)C32)cc(OC)c1OC` (stereo not given), the z-score in test [1] is -0.991; in [2] it was -0.919; in test [3] it was -0.122; in test [4] it was -0.147; in test [5], -0.176; in [6] it was -1.09. In addition, the z-score in [7] is -1.04 (inactive); in [8], 0.729; in test [9], -0.417; in test [10] it was -0.4 (inactive).

Take `CCCCNC(=O)c1ccc(C#CC(C)(C)C)c(OC(C)=O)c1`: the z-score in [1] was 0.3; in test [2], 1.75; in test [3], -0.835; in [4] it was 0.13; in test [5], -1.37; in test [6], -0.75. Further, the z-score in test [7] is -0.103 (inactive); in test [8], -0.284; in test [9], -0.221; in test [10], -0.654 (inactive).

Regarding `CCCC[C@@H]1C[C@H]1[C@@H](NC(=O)c1cccs1)c1ccccc1C(F)(F)F`, the z-score was 0.11 in [1]; -0.556 in test [2]; -0.305 in test [3]; -0.6 in test [4]; -1.72 in test [5]; -2.45 in test [6]. In addition, the z-score is -1.22 (inactive) in [7], -0.307 in test [8], -1.24 in test [9] and -0.462 (inactive) in [10].

For the compound `[N-]=[N+]=Nc1ccccc1C[C@@]1(C(N)=O)N=C(c2ccc(OCCCO)cc2)O[C@@H]1c1ccccc1N=[N+]=[N-]`, the z-score is -1.53 in [1]; 1.08 in test [2]; -0.727 in test [3]; -1.68 in test [4]; -4.08 in test [5]; -1.11 in [6]. Further, the z-score in test [7] was -1.35 (inactive); in test [8], -1.23; in test [9] it was -0.169; in test [10], -0.385 (inactive).

In the case of `CCCCCN1CC=CC23O[C@@H]4C=CCCOC(=O)C4[C@H]2C(=O)N(CCCCCCO)[C@@H]3C1=O` (stereo not given in full), the z-score in test [1] is -0.182; in test [2] it was -0.131; in test [3], 0.28; in test [4], 0.762; in test [5], 0.494; in [6], 0.306. The z-score in test [7] was 0.737 (inactive); in test [8] it was 0.548; in test [9] it was -0.823; in [10] it was 0.229 (inactive).

Turning to `COC(=O)[C@@]1(Cc2ccc(F)cc2)[C@H]2c3cc(C(=O)N4CCCC4)n(CCc4c[nH]c5ccccc45)c3C[C@H]2CN1C(=O)c1ccccc1`, the z-score in test [1] was -1.41; in [2], -0.743; in test [3], -1.33; in test [4], -1.57; in test [5], -3.02; in test [6], 0.28. Moreover, the z-score in test [7] was -0.222 (inactive); in [8] it was -0.915; in test [9], -1.21; in test [10] it was -1.22 (inactive).

On to `O=C(NCc1ccc(F)cc1)[C@H]1C[C@H]2C(=O)NCC(=O)N2[C@H]1c1ccc(O)cc1`, for which the z-score is 0.139 in [1]; -0.218 in test [2]; -0.457 in [3]; -1.49 in test [4]; 0.461 in test [5]; 0.679 in [6]. Moreover, the z-score is -0.276 (inactive) in [7], 0.683 in test [8], 0.318 in test [9] and 0.54 (inactive) in test [10].

On to `COc1ccc(CCNC(=O)[C@@]2(Cc3ccccc3I)c3ccccc3C(=O)N(C3CCCCC3)[C@H]2c2ccc(CO)cc2)cc1`, for which the z-score in test [1] is 1; in test [2] it was 2.42; in [3] it was -0.449; in test [4], -1.93; in [5] it was -2.47; in test [6], 2.5. Moreover, the z-score in [7] was 0.537 (inactive); in [8], -0.184; in [9] it was -1.17; in test [10], -0.584 (inactive).

As for `O=C1C2C=CC(C(O)C3CC=CCC3)N(Nc3ccccc3)C2C(=O)N1c1ccccc1` (stereo not given), the z-score in test [1] is -1.05; in test [2], -0.0629; in test [3], -1.2; in [4], -1.13; in test [5], -1.14; in [6], -2.47. Besides, the z-score was -0.858 (inactive) in test [7], 0.173 in [8], -1.02 in [9] and -0.728 (inactive) in test [10].
